Reference: PubChem BioAssay (Tox21)
Several values for one entry are separate records, joined by “and”; a condition that tells them apart may be missing. Equal entries are not always repeated. Inconclusive results are not listed. A call without a number means that no potency is given here. Activity calls are given as the source filed them. The call rests on the fitted dose curve; in most records, active means well fitted cell-killing curve with a large enough effect in the repeat runs; inconclusive means weak or mixed curves, or effect the other way; inactive means no such curve, though single readings can be large or run the other way.

Experiment: qHTS assay to identify small molecule antagonists of the glucocorticoid receptor (GR) signaling pathway - cell viability counter screen (AID 720693); further: nearly all actives have a fitted effect of over 55% in size
Conditions: GR-bla HeLa viability, CellTiter-Glo luminescence, 18 h, with 5 nM dexamethasone present; series mostly up to 58.5 µM
Text: National Center for Advancing Translational Sciences [NCATS]
NIH Chemical Genomics Center [NCGC]
U.S. Environmental Protection Agency [EPA]
National Institutes of Environmental Health Sciences [NIEHS]
National Toxicology Program [NTP]
U.S. Food and Drug Administration [FDA]
The Glucocorticoid receptor (GR) is one of the members of the nuclear receptor family of ligand-dependent transcription factors. GR plays a critical role in carbohydrate, protein and lipid metabolisms and programmed cell death. CellSensor GR-bla HeLa cell line (Invitrogen) contains a beta-lactamase reporter gene under the control of the glucocorticoid response element stably integrated into HeLa cells, a cervical cancer cell line that expresses glucocorticoid receptor. The activation of the reporter gene under culture conditions can be detected by fluorescence intensity. This cell line has been used to screen the Tox21 10K compound library and to identify the compounds that inhibit the GR signaling. The cytotoxicity of the Tox21 compound library against the GR-bla HeLa cell line was tested in parallel by measuring the cell viability using CellTiter-Glo assay in the same wells.
Tox21 Assay Protocol Summary:
The GR-bla HeLa cells were dispensed at 1500 cells/5 ul/well in 1536-well black wall/clear bottom plates using a Multidrop Combi (ThermoFisher Scientific, Waltham, MA) dispenser. After the assay plates were incubated at a 37 C/5% CO2 incubator for 4 hours, 23 nL of compounds dissolved in DMSO, positive controls or DMSO only was transferred to the assay plate by a pintool station (Kalypsys, San Diego, CA), followed by addition of 1 uL of dexamethasone (5 nM, final concentration in the well). The plates were incubated at 37 C for 18 hours. After 1 uL of LiveBLAzerTM B/G FRET substrate was added using a Flying Reagent Dispenser (Aurora Discovery, San Diego, CA), the plates were incubated at room temperature (RT) for 2 hours, and fluorescence intensity was measured by an Envision plate reader (PerkinElmer, Shelton, CT). After measurement of bla assay, 3 ul CellTiter-Glo (Promega, Madison, WI) was added to measure the cytotoxicity and the plates were then incubated at RT for 30 min. The luminescence was measured using a ViewLux (Perkin Elmer) plate reader.
Potency means the concentration at half of the fitted maximal effect.

**Q.** For CN(C)CCN(Cc1cccs1)c1ccccn1, which Potency is on record?
**A.** inactive

**Q.** For CN(C)C(=N)N=C(N)N, which Potency is on record?
**A.** inactive

**Q.** For COC(C)COC(C)COC(C)CO (stereo not given), which Potency is on record?
**A.** inactive

**Q.** With O=C(c1ccccc1)c1ccccc1O as the compound, how does the Potency read?
**A.** inactive

**Q.** With Cc1cccc([N+](=O)[O-])c1C as the compound, how does the Potency read?
**A.** inactive

**Q.** For CC(C)(C)NC(=O)[C@H]1CC[C@H]2[C@@H]3CC[C@H]4NC(=O)C=C[C@]4(C)[C@H]3CC[C@]12C, which Potency is on record?
**A.** inactive

**Q.** With C=CC(C)(CCC=C(C)C)OC(C)=O (stereo not given) as the compound, how does the Potency read?
**A.** inactive

**Q.** For Nc1ccc(S(=O)(=O)Nc2cnc3ccccc3n2)cc1, which Potency is on record?
**A.** inactive

**Q.** Which Potency does the source give for COc1ccccc1/C=C/C=O here?
**A.** inactive

**Q.** Which Potency does the source give for CCOCCOCCO here?
**A.** inactive

**Q.** For CCCCC(CC)COCC1CO1 (stereo not given), which Potency is on record?
**A.** inactive

**Q.** With c1ccc2c(c1)Oc1ccccc1S2 as the compound, how does the Potency read?
**A.** inactive

**Q.** Which Potency does the source give for C[Si](C)(C)O[Si](C)(C)C here?
**A.** inactive

**Q.** With CCC(C)(O)CCCC(C)C (stereo not given) as the compound, how does the Potency read?
**A.** inactive

**Q.** With O=C(O)c1ccccc1Nc1cccc(C(F)(F)F)c1 as the compound, how does the Potency read?
**A.** inactive

**Q.** Which Potency does the source give for CN(C)c1nc(N(C)C)nc(N(C)C)n1 here?
**A.** inactive

**Q.** For CCC(C)CO (stereo not given), which Potency is on record?
**A.** inactive

**Q.** With Brc1cc(Oc2cc(Br)c(Br)c(Br)c2Br)c(Br)c(Br)c1Br as the compound, how does the Potency read?
**A.** inactive

**Q.** Which Potency does the source give for O=C(Nc1ccc(Cl)cc1)Nc1ccc(Cl)c(Cl)c1 here?
**A.** 4.77 µM (active) and 7.73 µM (active) and 6.92 µM (active)

**Q.** With NNc1ccc(C(=O)O)cc1 as the compound, how does the Potency read?
**A.** inactive

**Q.** For c1ccc(Nc2ccccc2)cc1, which Potency is on record?
**A.** inactive

**Q.** With C=C(C)C(=O)OCCOC(=O)C(=C)C as the compound, how does the Potency read?
**A.** inactive

**Q.** Which Potency does the source give for CCCCC/C=C/C=C/C=O here?
**A.** inactive

**Q.** Which Potency does the source give for CC(C)=CCC/C(C)=C\CO here?
**A.** inactive

**Q.** With CC(C)CC(C)(O)C#CC(C)(O)CC(C)C (stereo not given) as the compound, how does the Potency read?
**A.** inactive

**Q.** With O=C(COc1ccc(Cl)cc1)N1CCN(Cc2ccc3c(c2)OCO3)CC1 as the compound, how does the Potency read?
**A.** inactive

**Q.** With CC1=CCC(C(C)(C)O)CC1 (stereo not given) as the compound, how does the Potency read?
**A.** inactive

**Q.** For CCC(C)OC(=O)c1ccc(O)cc1 (stereo not given), which Potency is on record?
**A.** inactive

**Q.** Which Potency does the source give for C#C[C@]1(O)CC[C@H]2[C@@H]3CCc4cc(OC)ccc4[C@H]3CC[C@@]21C here?
**A.** inactive

**Q.** Which Potency does the source give for CCCC(=O)O here?
**A.** inactive

**Q.** With CNCCCC12CCC(c3ccccc31)c1ccccc12 as the compound, how does the Potency read?
**A.** inactive

**Q.** For CC(C)Oc1ccc2c(=O)c(-c3ccccc3)coc2c1, which Potency is on record?
**A.** inactive

**Q.** With CCCCCCCCCCCO as the compound, how does the Potency read?
**A.** inactive

**Q.** With Nc1ccc(Cl)cc1Cl as the compound, how does the Potency read?
**A.** inactive

**Q.** For CC(C)OB(OC(C)C)OC(C)C, which Potency is on record?
**A.** inactive

**Q.** Which Potency does the source give for COC(=O)c1ccccc1 here?
**A.** inactive

**Q.** For CCCCC(CC)COP(=O)(OCC(CC)CCCC)OCC(CC)CCCC (stereo not given), which Potency is on record?
**A.** inactive

**Q.** With CC(=O)c1ccccn1 as the compound, how does the Potency read?
**A.** inactive

**Q.** For O=P(O)(O)O, which Potency is on record?
**A.** inactive

**Q.** Which Potency does the source give for c1ccncc1 here?
**A.** inactive
